Reference: PubChem BioAssay (NCI)
This is part of a sample that, as a whole, favours compounds with a hit. Of some 83,000 tested, about 20% had one in any assay.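 Step 1: grow cells in 96-well plates. Step 2: add test compound at a single concentration. Step 3: incubate 48 h. Step 4: record percent growth.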 Unmarked numbers belong to inactive results. Active and inactive are the calls of the source. The calls were made as follows: active = growth percent below 10; inactive = the rest.

Assays:
Test in all cases: NCI-60 one-dose screen, 48 h (100 = growth as untreated, 0 = no growth, -100 = all killed)
Details in all cases: 10 µM unless noted
NCI-H23 lung = test system: NCI-H23 lung
NCI-H226 lung = test system: NCI-H226 lung
NCI-H322M lung = test system: NCI-H322M lung
HOP-62 NSCLC = test system: HOP-62 NSCLC
NCI-H460 lung = test system: NCI-H460 lung
HOP-92 NSCLC = test system: HOP-92 NSCLC
NCI-H522 lung = test system: NCI-H522 lung
A549/ATCC NSCLC = test system: A549/ATCC NSCLC
786-0 renal = test system: 786-0 renal
COLO 205 colon = test system: COLO 205 colon
DU-145 prostate = test system: DU-145 prostate
K-562 leukemia = test system: K-562 leukemia
MALME-3M melanoma = test system: MALME-3M melanoma
MDA-MB-231 breast = test system: MDA-MB-231 breast
RXF 393 renal = test system: RXF 393 renal
SF-268 CNS = test system: SF-268 CNS
SF-295 CNS = test system: SF-295 CNS
SF-539 CNS = test system: SF-539 CNS
UACC-257 melanoma = test system: UACC-257 melanoma
M14 melanoma = test system: M14 melanoma

| Compound | growth (NCI-H23 lung) | growth (NCI-H226 lung) | growth (NCI-H322M lung) | growth (HOP-62 NSCLC) | growth (NCI-H460 lung) | growth (HOP-92 NSCLC) | growth (NCI-H522 lung) | growth (A549/ATCC NSCLC) | growth (786-0 renal) | growth (COLO 205 colon) | growth (DU-145 prostate) | growth (K-562 leukemia) | growth (MALME-3M melanoma) | growth (MDA-MB-231 breast) | growth (RXF 393 renal) | growth (SF-268 CNS) | growth (SF-295 CNS) | growth (SF-539 CNS) | growth (UACC-257 melanoma) | growth (M14 melanoma) |
| --- | --- | --- | --- | --- | --- | --- | --- | --- | --- | --- | --- | --- | --- | --- | --- | --- | --- | --- | --- | --- |
| CSc1ccc2c3c(n(CCCn4ccnc4)c(=O)c2c1)-c1ccccc1C3=O | 30.7% | 69.2% | 71.7% | 34.7% | 11.5% | 83.2% | 19.3% | 47.9% | 20.4% | 57.9% | 28.5% | 35.6% | 87.8% | 91.4% | 46.3% | 31.7% | 12.1% | 4.89% (active) | 71% | 26.6% |
| O=C(Nc1ccccc1O)c1ccc(CNc2ccnc(C(F)(F)F)c2)cc1 | 39.1% | 68.9% | 56.4% | 60.3% | 38.8% | 78.2% | 34.3% | 56.5% | 45.4% | 112% | 59% | 18.2% | 22% | 62.9% | 80.6% | 54.8% | 36% | 39.1% | 46.4% | 34% |
| O=C(NCCCCO)c1cncnc1Nc1ccc2c(ccn2Cc2cccc(F)c2)c1 | 97.6% | 100% | 72.9% | 94.4% | 101% | 92.1% | 76.9% | 84.4% | 92.4% | 97.7% | 96.2% | 82.5% | 93.9% | 69.3% | 101% | 99.3% | 97.6% | 94.4% | 96.7% | 89.9% |
| O=C(OCc1ccc2c(Cl)cc(Cl)c(O)c2n1)N1CCN(C(=O)c2cc3ccccc3[nH]2)CC1 | 47.1% | 28.3% | 37.5% | 20% | 12.8% | 14.7% | 22.1% | 10.8% | 44.2% | 39% | 43.8% | 19.9% | 36.8% | 44.7% | 46.5% | 24.3% | 16.1% | 39.8% | 25.5% | 16.9% |
| O=S(Nc1ccccc1)c1ccc(Cl)cc1 (stereo not given) | 105% | 99.9% | 104% | 92% | 95.1% | 103% | 82.8% | 78.9% | 103% | 102% | 116% | 94.6% | 108% | 103% | 99.2% | 100% | 107% | 102% | 86.2% | 99.2% |
| Cc1nc2sc(C(=O)Nc3cccc4ccccc34)c(N)c2cc1C(=O)c1ccccc1 | 40.2% | 68.3% | 62.4% | 42.5% | 7.31% (active) | 77.6% | 15.5% | 23.5% | 42.5% | -2.82% (active) | 18.3% | 9.45% (active) | 58.5% | 15.2% | 22.6% | 53.4% | 10.4% | -12.1% (active) | 72.7% | 12.4% |
| Cc1ccc2c(c1)sc1nc(-c3c[nH]c4ccccc34)c(Nc3ccccc3)n12 | 98.4% | 98.6% | 106% | 96.1% | 101% | 101% | 90.6% | 101% | 105% | 107% | 108% | 94.4% | 101% | 93% | 111% | 101% | 100% | 97.2% | 105% | 107% |
| COc1ccc2c(c1)c(-c1nc(-c3ccc4ccccc4c3)cs1)cn2C | 87.1% | 85.3% | 85.1% | 90.4% | 98.4% | 93% | 79.2% | 82.6% | 75.4% | 84% | 103% | 67.7% | 149% | 80.2% | 69.1% | 100% | 104% | 89% | 94% | 96.9% |
| CCCC(=O)NC(c1ccc2c(c1)OCO2)c1cc(Cl)c2cccnc2c1O (stereo not given) | 48.3% | 50.4% | 42.1% | 23.1% | 22.7% | 39.4% | 13.8% | 30.7% | 32.4% | 11.5% | 53.7% | 11.4% | 42.5% | 34.9% | 59.9% | 37.7% | 12.7% | 18.6% | 37.8% | 26.3% |
| CN(C)CCC(=O)C1CC1 | 97% | 102% | 98.4% | 91.2% | 103% | 101% | 97.1% | 103% | 99.4% | 112% | 111% | 102% | 102% | 103% | 104% | 102% | 116% | 107% | 91.7% | 104% |
| CCNC(=O)N1CCc2c(Br)c3c(c(OC)c2C1Cc1ccc(OC)cc1)OCO3 (stereo not given) | 60.8% | 70.8% | 52.9% | 36.3% | 15.2% | 40.6% | 25.5% | 34.2% | 31.2% | 3.06% (active) | 54.5% | 20% | 33.8% | 47.3% | 17% | 43.5% | 25.5% | 22.6% | 65.4% | 11.6% |
| CCn1cc(C(=O)N/N=C/c2ccccc2)c(=O)c2cc(F)c(N3CCNC(C)C3)c(F)c21 (stereo not given) | 68.5% | 87.4% | 52.4% | 68.6% | -73% (active) | 55.8% | -75.3% (active) | -83.9% (active) | -67.4% (active) | -74.4% (active) | -87.9% (active) | -39.4% (active) | -78% (active) | -70.4% (active) | -61.3% (active) | 38.9% | 8.87% (active) | -86.9% (active) | 39.6% | -49.7% (active) |
| CCN1C(=O)N(c2ccccc2)C2NC(=S)N(/N=C/C=C/c3ccccc3OC)C21 (stereo not given) | 39.6% | 49.9% | 41.8% | 35.1% | 3.66% (active) | 43.4% | 9.88% (active) | 24.1% | 26% | 6.54% (active) | 5.45% (active) | 9.41% (active) | 40.9% | 16.7% | 62.2% | 47.3% | 14.2% | -13.3% (active) | 22% | 11.2% |
| CC/C(=C(/c1ccc(O)cc1)c1ccc(OCCN2CCCCC2)cc1)c1ccc(OC)cc1 | 79.2% | 103% | 90.2% | 83.5% | 57.4% | 70.2% | 74.7% | 64.4% | 57.1% | -28.9% (active) | 71.3% | -30.8% (active) | -28.3% (active) | 55.1% | 68.4% | 62.6% | 86.9% | 86.3% | 81% | -61.2% (active) |
| OC1CSSC1Cn1cnc2c(Nc3ccc(OCc4cccc(F)c4)c(Cl)c3)ncnc21 (stereo not given) | -69.4% (active) | 4.07% (active) | -27.8% (active) | -27.2% (active) | -6.17% (active) | 139% | -31.6% (active) | 3.03% (active) | 69.5% | -58.3% (active) | -36.8% (active) | -56.7% (active) | -5.08% (active) | -59.2% (active) | 42.3% | -41.5% (active) | 4.71% (active) | -3.08% (active) | 26.6% | -81.1% (active) |
